Test results from PubChem BioAssay (NCATS).
Records with an inconclusive call do not appear. The source made the active and inactive calls. Calls come from the whole dose curve; as a rule, active = well fitted cell-killing curve with a large enough effect; inconclusive = small, poorly fitted or top-dose-only effect, or effect the other way; inactive = flat fitted curve, though single readings scatter.
% is set by controls: 0 for no effect and ±100 for the full control effect; potency is the fitted concentration of half-maximal effect.

These compounds were tested on Tov112D (assay: Primary qHTS to identify gynecologic anti-cancer compounds using libraries of approved drugs and bioactive compounds (AID 1345084; note: nearly all actives have a fitted effect of over 55% in size)). Settings: Gynecologic cancer cell panel viability, ATPlite luminescence, 48 h; series mostly up to 57.5 µM; activity change, negative = cytotoxicity: at the top concentration.
Procedure, shortened: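 48 h compound exposure at 37 C, 5% CO2; five-point qHTS. ATPlite luminescence readout of cell ATP.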
In the case of `COc1ccc(C2(N(C)C(=O)c3ccc(NC(=O)c4ccco4)cc3)CCOCC2)cc1`, the “activity change, negative = cytotoxicity” value is reported as 14.6% (inactive). `CC(=O)C=C=C1C(C)(C)CC(O)CC1(C)O[C@@H]1O[C@H](CO[C@H]2OC[C@](O)(CO)[C@H]2O)[C@@H](O)[C@H](O)[C@H]1O` (some centres not stated) was tested, and the “activity change, negative = cytotoxicity” value was -1.5% [at 25.3 µM] (inactive). For `Cn1cc(-c2ccc3c(c2)CCN3C(=O)Cc2cccc(C(F)(F)F)c2)c2c(N)ncnc21`, the “activity change, negative = cytotoxicity” value was -5.72% (inactive). In the case of `CCOC(=O)C1(CCOc2ccccc2)CCN(Cc2ccc(O)c(Cl)c2)CC1`, the “activity change, negative = cytotoxicity” value is reported as -9.95% (inactive). In the case of `CCn1c(-c2nonc2N)nc2c(C#CC(C)(C)O)ncc(OCC3CCCNC3)c21` (configuration not stated), the “activity change, negative = cytotoxicity” value is reported as -4.49% (inactive). In the case of `O=c1nc(-c2ccccn2)sc2ccccc12`, the “activity change, negative = cytotoxicity” value is reported as 0.155% (inactive). `COc1ccccc1S(=O)(=O)Nc1ccc2c(c1)CN(C)C(=O)N2` was tested, and the “activity change, negative = cytotoxicity” value was -26.8% (inactive). With `Cn1cc(-c2ccc(S(=O)(=O)n3ccc(/C=C/C(=O)Nc4ccccc4N)c3)cc2)cn1` the Potency was 4.47 µM (active). In the case of `C=C1C(=O)O[C@@H]2C[C@]3(C)[C@@H](CCC(C)O)[C@@H]3C[C@H]12` (some centres not stated), the “activity change, negative = cytotoxicity” value is reported as -3.72% (inactive). `CNC(C)C(=O)NC(C(=O)N1CCCC1C(=O)Nc1snnc1-c1ccccc1)C1CCCCC1` (configuration not stated) was tested, and the “activity change, negative = cytotoxicity” value was 22.6% (inactive). `C=C1C(=O)OC2/C=C(\C)CC3C=C(CC/C=C(\C)CCC12)C(=O)O3` (configuration not stated) was tested, and the “activity change, negative = cytotoxicity” value was -5.73% [at 38.5 µM] (inactive). For `Cn1cc(-c2cnn3c(N)c(Br)c(C4CCCNC4)nc23)cn1` (configuration not stated), the “activity change, negative = cytotoxicity” value was -33.3% (inactive). In the case of `C=C(NC(=O)C(=C)NC(=O)c1csc(C2=NC3c4csc(n4)C4NC(=O)c5csc(n5)C(C(C)(O)C(C)O)NC(=O)C5CSC(=N5)/C(=C/C)NC(=O)C(C(C)O)NC(=O)c5csc(n5)C3(CC2)NC(=O)C(C)NC(=O)C(=C)NC(=O)C(C)NC(=O)C(C(C)CC)NC2C=Cc3c(C(C)O)cc(nc3C2O)C(=O)OC4C)n1)C(N)=O` (configuration not stated), the “activity change, negative = cytotoxicity” value is reported as -28.8% (inactive). In the case of `C/C1=C\CCC2=CC(OC2=O)C(C)(C)/C=C/C1=O` (configuration not stated), the “activity change, negative = cytotoxicity” value is reported as -24.4% (inactive). With `C[C@H](Oc1cc(-n2cnc3ccc(CN4CCN(C)CC4)cc32)sc1C(N)=O)c1ccccc1C(F)(F)F` the Potency was 7.94 µM (active). With `COc1ccc(CCCN2CCC(COC(c3ccccc3)c3ccccc3)CC2)cc1` the “activity change, negative = cytotoxicity” value was -2.24% (inactive). With `COc1cc(F)c(F)c(Nc2ccc(I)cc2F)c1NS(=O)(=O)C1(CC(O)CO)CC1` (configuration not stated) the “activity change, negative = cytotoxicity” value was -32.5% (inactive).
